Among the test systems are HCT-15 colon; HT29 colon; SNB-75 CNS; SNB-19 CNS; U251 CNS; PC-3 prostate; SK-MEL-5 melanoma; LOX IMVI melanoma; SK-MEL-28 melanoma; SK-MEL-2 melanoma; EKVX NSCLC; SN12C renal; UO-31 renal; TK-10 renal; ACHN renal; CAKI-1 renal; A498 renal; CCRF-CEM leukemia; MOLT-4 leukemia.
What all share (assay): NCI-60 one-dose screen, 48 h (100 = growth as untreated, 0 = no growth, -100 = all killed)
Common to all, as to details: 10 µM unless noted

SMILES strings stand for the structures. This is part of a sample that, as a whole, favours compounds with a hit. Of some 83,000 tested, about 20% had one in any assay.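 Negative percent growth values reflect cell death: -40 means 40% of the cells present at the start died, and -100 means all died.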 Values without a mark were called inactive. Calls of active or inactive are those of the source. How the source made its calls: active means growth percent below 10; inactive means the rest.

As to `O=Nc1ccc(NC(=O)Nc2ccc([N+](=O)[O-])cc2)cc1`, the growth with HCT-15 colon is 83.2%; with HT29 colon it was 100%; in the assay with SNB-75 CNS it was 96.4%; in the assay with SNB-19 CNS, 107%; in the assay on U251 CNS, 92.5%; in the assay with PC-3 prostate it was 72.2%. The growth with SK-MEL-5 melanoma is 86.7%; in the assay with LOX IMVI melanoma it was 88.8%; in the assay on SK-MEL-28 melanoma, 108%; in the assay on SK-MEL-2 melanoma, 116%; in the assay with EKVX NSCLC, 96%; with SN12C renal it was 94.9%. The growth in the assay on UO-31 renal is 85.8%; in the assay with TK-10 renal it was 99.7%; with ACHN renal, 94.7%; in the assay with CAKI-1 renal, 97.1%; in the assay with A498 renal, 84%; in the assay with CCRF-CEM leukemia it was 68.4%. In addition, the growth in the assay on MOLT-4 leukemia is 88.6%.

For `COc1ccc2c(c1)CC[C@@H]1[C@@H]2CC[C@]2(C)C3C(=CC(COC(C)=O)C4C(=O)N(c5ccc(Cl)cc5)C(=O)C43)C[C@@H]12` (stereo partly specified), the growth is 94.3% in the assay with HCT-15 colon; 90% in the assay on HT29 colon; 90.5% with SNB-75 CNS; 110% in the assay with SNB-19 CNS; 102% in the assay on U251 CNS; 82% with PC-3 prostate. Moreover, the growth was 93.4% in the assay with SK-MEL-5 melanoma; 94% with LOX IMVI melanoma; 106% with SK-MEL-28 melanoma; 108% in the assay on SK-MEL-2 melanoma; 108% with EKVX NSCLC; 101% in the assay with SN12C renal. Besides, the growth in the assay on UO-31 renal was 79.1%; with TK-10 renal it was 120%; with ACHN renal, 95.8%; in the assay on CAKI-1 renal, 108%; in the assay on A498 renal, 108%; in the assay on CCRF-CEM leukemia, 75.5%. Besides, the growth in the assay on MOLT-4 leukemia was 63.9%.

With `CCn1cc(C(=O)N/N=C/c2cccc(F)c2)c(=O)c2cc(F)c(N3CCNC(C)C3)c(F)c21` (stereo unspecified), the growth is -81.8% (active) in the assay with HCT-15 colon; -87.2% (active) with HT29 colon; 90.1% in the assay with SNB-75 CNS; -59.4% (active) with SNB-19 CNS; -74.3% (active) in the assay on U251 CNS; 69.6% with PC-3 prostate. Moreover, the growth was 52.6% in the assay on SK-MEL-5 melanoma; -90.9% (active) with LOX IMVI melanoma; -64.3% (active) in the assay with SK-MEL-28 melanoma; 104% in the assay on SK-MEL-2 melanoma; 50.7% in the assay with EKVX NSCLC; -4.46% (active) with SN12C renal. Besides, the growth was 20.6% with UO-31 renal; 101% in the assay with TK-10 renal; 74.4% in the assay on ACHN renal; 66.7% in the assay with CAKI-1 renal; 99.2% with A498 renal; -47% (active) with CCRF-CEM leukemia. In addition, the growth in the assay on MOLT-4 leukemia was -26% (active).

For the compound `CCOC(=O)c1[nH]cc2c1CCc1sc(Nc3ccccn3)nc1-2`, the growth in the assay on HCT-15 colon was 67.2%; in the assay on HT29 colon, 77%; in the assay with SNB-75 CNS it was 82.2%; in the assay on SNB-19 CNS it was 85.2%; in the assay on U251 CNS, 69%; in the assay with PC-3 prostate, 56.7%. Also, the growth in the assay with SK-MEL-5 melanoma was 63.5%; in the assay with LOX IMVI melanoma, 81.7%; in the assay with SK-MEL-28 melanoma, 103%; in the assay with SK-MEL-2 melanoma, 84.8%; in the assay on EKVX NSCLC, 58.4%; in the assay on SN12C renal, 91.8%. For the same compound, the growth in the assay with UO-31 renal is 70.2%; in the assay with TK-10 renal, 116%; in the assay on ACHN renal it was 76.6%; with CAKI-1 renal it was 82.3%; in the assay on A498 renal it was 62.2%; with CCRF-CEM leukemia, -2.37% (active). In addition, the growth with MOLT-4 leukemia was 55.2%.

As for `CN1CCN(c2ccc(NC3=CC(=O)c4ncncc4C3=O)cc2)CC1`, the growth is -71.7% (active) in the assay with HCT-15 colon; -29% (active) in the assay on HT29 colon; -94.7% (active) in the assay on SNB-75 CNS; -91.9% (active) in the assay on SNB-19 CNS; -82.3% (active) in the assay with U251 CNS; -8.86% (active) in the assay with PC-3 prostate. The growth in the assay with SK-MEL-5 melanoma is -94% (active); with LOX IMVI melanoma it was -63.8% (active); in the assay on SK-MEL-28 melanoma, -75.3% (active); in the assay with SK-MEL-2 melanoma, -54% (active); in the assay with EKVX NSCLC it was -87.1% (active); in the assay on SN12C renal it was -75.6% (active). Besides, the growth in the assay on UO-31 renal was -98.3% (active); in the assay with TK-10 renal it was -82.3% (active); in the assay with ACHN renal it was -96.2% (active); in the assay on CAKI-1 renal, -96% (active); in the assay on A498 renal, -36.7% (active); in the assay with CCRF-CEM leukemia, 3.21% (active). Moreover, the growth with MOLT-4 leukemia was -28.4% (active).

On to `O=C(CSc1nnnn1-c1ccccc1)Nc1ccc(Oc2ccccc2)cc1`, for which the growth was 97.4% in the assay on HCT-15 colon; 108% with HT29 colon; 101% with SNB-75 CNS; 98.8% with SNB-19 CNS; 101% in the assay with U251 CNS; 96.1% in the assay with PC-3 prostate. The growth in the assay on SK-MEL-5 melanoma was 103%; in the assay with LOX IMVI melanoma it was 104%; in the assay on SK-MEL-28 melanoma, 100%; in the assay on SK-MEL-2 melanoma it was 81%; with SN12C renal, 88.4%; with UO-31 renal it was 77.2%. Further, the growth in the assay on TK-10 renal was 119%; with ACHN renal, 99.7%; in the assay with CAKI-1 renal, 107%; with A498 renal, 103%; in the assay on CCRF-CEM leukemia, 114%; with MOLT-4 leukemia it was 91.7%.

`Cc1ccc(C(=O)c2ccc(CC(=O)N/N=C/c3cccc(O)c3O)n2C)cc1`: the growth in the assay on HCT-15 colon is 15.7%; in the assay with HT29 colon, 86.7%; in the assay on SNB-75 CNS, 25.4%; with SNB-19 CNS, 46%; with U251 CNS, 26%; in the assay with PC-3 prostate it was 59.2%. Moreover, the growth in the assay with SK-MEL-5 melanoma was 34.6%; with LOX IMVI melanoma, 17.3%; in the assay with SK-MEL-28 melanoma it was 80%; in the assay on SK-MEL-2 melanoma it was 95.3%; in the assay with EKVX NSCLC, 58.8%; with SN12C renal, 46.8%. Further, the growth with UO-31 renal is 14.2%; in the assay with TK-10 renal, 38.8%; in the assay on ACHN renal, 13.5%; with CAKI-1 renal, 37.3%; with A498 renal, 93.3%; in the assay with CCRF-CEM leukemia it was 13.1%. Besides, the growth in the assay on MOLT-4 leukemia was 11.2%.

In the case of `Nc1ncnc2c1N=C(c1ccc(F)cc1)CC(c1cccc(Nc3ccnc4cc(Cl)ccc34)c1)N2` (stereo unspecified), the growth in the assay on HCT-15 colon was 48.4%; with HT29 colon, 62.8%; in the assay with SNB-75 CNS it was 72.7%; in the assay with SNB-19 CNS, 82%; in the assay on U251 CNS, 66.2%; with PC-3 prostate, 66.3%. For the same compound, the growth in the assay with SK-MEL-5 melanoma was 72%; in the assay on LOX IMVI melanoma it was 68.2%; in the assay on SK-MEL-28 melanoma, 95.3%; in the assay with SK-MEL-2 melanoma, 89.1%; with EKVX NSCLC, 64.9%; with SN12C renal, 79.7%. Also, the growth in the assay with UO-31 renal was 59.6%; in the assay with TK-10 renal, 105%; with ACHN renal it was 96.3%; with CAKI-1 renal, 70.5%; in the assay on A498 renal it was 92.3%; in the assay with CCRF-CEM leukemia, 74.1%. For the same compound, in the assay with MOLT-4 leukemia, the growth was 39.6%.

The values above are taken from PubChem BioAssay (NCI).
